Only some compounds are listed: those with a hit (about 2.5% of all), similar ones and a draw of the others.
Mot1-301 SUMO = SUMOylation pathway inhibition by Mot1-301 growth rescue; S. cerevisiae Mot1-301 growth rescue, ATP luminescence, 38.5C; percent above DMSO median, 100 means doubled; growth rescue, % at 18.8 µM; 1% of 320,000 active; AID 2716;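 active = every valid replicate shows activation above 250% relative to neutral control wells; inactive = the rest, any valid replicate at or below 250%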;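 also: OY570 slx delta 5 strain wells were the positive control but not used for scaling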
V-ATPase pHluor = regulators of yeast V-ATPase proton transport. S. cerevisiae, pHLuorin cytosolic pH fluorescence. response, % at 10 µM. 0.37% of 350,000 active; in the data active = response mostly above about 7.3%, no sharp cut-off; inactive = mostly below about 5.4%; also: actives read high
ATG4B inh = ATG4B (human) cysteine protease inhibition. Q9Y4P1. ATG4B cleavage of LC3-PLA2, NBD-HPC fluorescence, 1 h. inhibition, % at 8.33 µM. 0.51% of 340,000 active; in the data active = inhibition above about 40%
Target sequence (Q9Y4P1 whole entry, looked up): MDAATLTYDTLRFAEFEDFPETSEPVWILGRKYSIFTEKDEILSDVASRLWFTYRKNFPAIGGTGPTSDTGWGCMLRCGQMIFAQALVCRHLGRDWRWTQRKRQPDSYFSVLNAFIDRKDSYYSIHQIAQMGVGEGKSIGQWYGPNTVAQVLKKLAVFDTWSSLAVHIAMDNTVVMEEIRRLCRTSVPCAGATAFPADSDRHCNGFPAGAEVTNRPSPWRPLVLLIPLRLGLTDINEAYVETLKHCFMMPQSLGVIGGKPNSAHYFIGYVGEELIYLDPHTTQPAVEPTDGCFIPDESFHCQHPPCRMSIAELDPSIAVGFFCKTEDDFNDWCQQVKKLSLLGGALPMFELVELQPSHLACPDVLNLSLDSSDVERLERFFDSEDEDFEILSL
Efflux pump mplx = blocks antifungal efflux pumps in multiplex yeast assay | S. cerevisiae Candida pump triplex, Nile Red efflux | inhibition, % at 10 µM | 0.44% of 330,000 active;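 active = plate passing quality check with inhibition over a set limit, or well fluorescence over plate mean plus 4 SD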;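 also: Nile Red retained in pooled yeast measured as flow cytometry median fluorescence; 0% = buffer negative control and 100% = Enniatin B positive control; higher means more Nile Red kept so more efflux inhibition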
AI-2 QS mod = modulates the Vibrio harveyi AI-2 quorum sensing system; Vibrio harveyi JMH597 AI-2 luminescence/OD600 ratio, 9 h; hits give low values; strain lacks LuxN and CqsS sensors; 0 = neutral-control median; activity change, % at 7.5 µM; 0.4% of 300,000 active; AID 2094; in the data active = activity change below about -75%, passing the limit was not always enough; inconclusive = no clear call, values can overlap the other calls;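 also: luminescence divided by OD600 gain over 9 h not by final OD600 alone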
ATG4B conf = confirmation of human ATG4B inhibitors | 92% of 320 active | shares compounds with ATG4B inh | ATG4B protease fluorescent substrate cleavage assay | inhibition, % at 8.33 µM; in the data active = inhibition above about 39%
PLA2 ctr = inhibits human PLA2, flagging false ATG4B inhibitors; inhibition, % at 8.33 µM; 66% of 1,600 active; shares compounds with ATG4B inh; purified PLA2, NBD-C6-HPC fluorescence, 45 min; in the data active = inhibition above about 50%
Target sequence (P04054 whole entry, looked up): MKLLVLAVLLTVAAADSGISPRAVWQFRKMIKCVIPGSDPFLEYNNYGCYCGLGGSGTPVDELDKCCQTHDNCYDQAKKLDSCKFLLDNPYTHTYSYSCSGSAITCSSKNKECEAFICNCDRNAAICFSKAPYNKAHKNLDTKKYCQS
Active calls of the source: *; i = inactive; u = inconclusive; x = no result given.

SMILES	Mot1-301 SUMO	V-ATPase pHluor	ATG4B inh	Efflux pump mplx	AI-2 QS mod	PLA2 ctr	others
CCOC(=O)c1c(C)[nH]c(C)c1C(=O)COC(=O)c1cccs1	-11	0	-1	0	x	x
CCCCc1nnc(NC(=O)c2ccc(OCc3c(C)noc3C)cc2)s1	x	-2	9	x	x	x
COC(=O)c1ccc(C(=O)NC2CCSc3ccccc32)cc1 (configuration not stated)	-12	2	-5	0	14	x
CC[C@]12c3[nH]c4cc(CCC(=O)N(C)C)ccc4c3CCN1C(=O)[C@@H](CC(=O)NCc1ccco1)C[C@@H]2C(=O)N1CCN(C(=O)C2CC2)CC1	x	3	x	0	x	x
O=C(O)c1ccc(C[n+]2c(-c3ccccc3)csc2Nc2ccccc2)cc1	26	-2	42*	0	10	17	ATG4B conf=84*
CCOC(=O)N1CCN(C(=O)c2ccccc2N(Cc2ccccc2)S(=O)(=O)c2ccccc2)CC1	-20	5	3	0	12	x
O=C(Nc1ccc2c(c1)N(S(=O)(=O)c1cccs1)CCC2)c1c(F)cccc1Cl	-3	-2	15	0	5	x
C=CCNC(=O)C(=O)Nc1cc2c3c(c1)CCC(=O)N3CCC2	-1	2	-7	0	18	x
CCOC(=O)c1[nH]c(C)c(C(=O)Nc2cc(OC)ccc2OC)c1C	-6	-3	-8	0	x	x
COc1ccc(C2OC(=O)c3ccccc3S2)cc1 (configuration not stated)	3	-1	54*	0	4	54*
C=CCNC(=O)N1C2=NC(C(=O)OC)=C(C(=O)OC)[C@@H]3N(Cc4ccccc4)c4ccccc4[C@]23C[C@H]1C(=O)OC	5	4	-15	0	-5	x
O=C1NN(c2ccc(F)c(Cl)c2)C(=O)/C1=C\c1cccc(OC(=O)c2cccs2)c1	141	-1	60*	0	10	57*
Cc1nc2ccc(S(=O)(=O)NC(C(=O)N3CCCC3)C(C)C)cc2s1 (configuration not stated)	x	-1	-6	0	14	x
CCc1ccc(C(CNC(=O)c2ccc3c(=O)n(-c4ccccc4F)c(=S)[nH]c3c2)N(C)C)cc1 (configuration not stated)	-6	-2	70*	0	23	83*
CCCS(=O)(=O)c1nnnn1-c1cccc(OC)c1	0	4	-5	0	-63	x
O=C(CCOc1ccccc1)Nc1ccccc1	7	0	-6	0	-60	x
O=C(CSc1nnc(COc2ccccc2)n1-c1ccccc1)c1cccs1	-5	-2	54*	0	-3	55*
COc1ccc([C@H]2CC(=O)C=C(c3ccccc3-c3ccccc3)C2)cc1	0	-5	42*	0	x	58*
O=C(Nc1cc(C(=O)Nc2ccccc2C(=O)O)cc(C(=O)Nc2ccccc2C(=O)O)c1)c1ccccc1	-6	-3	68*	0	18	84*
CC(C)c1cccc(C(C)C)c1NC(=O)CN1CCCC1	160	-3	-1	0	34	x
CC(C)c1ccc(NC2CCCN(C(=O)CC3CCCC3)C2)cc1 (configuration not stated)	42	4	87*	0	18	89*
COc1cccc(NC(=O)C2CCOC2=O)c1 (configuration not stated)	0	4	8	0	14	x
O=C(NCc1ccco1)Nc1ccc(OC(F)(F)F)cc1	-13	0	3	0	14	x
Fc1ccc(C2c3[nH]c4ccccc4c3CCN2Cc2cccn2-c2ncccn2)cc1 (configuration not stated)	-7	0	41*	0	30	36	ATG4B conf=70*
c1ccc(-c2ccc(C(c3ccccc3)n3ccnc3)cc2)cc1 (configuration not stated)	50	2	41*	0	45	45	ATG4B conf=63*
SMILES	Mot1-301 SUMO	V-ATPase pHluor	ATG4B inh	Efflux pump mplx	AI-2 QS mod	PLA2 ctr	others
CNc1nc(SCc2ccc(C)cc2)nc2c1CCCC2	-4	2	6	0	8	x
O=C(Nc1ccc2oc(-c3ccccc3F)nc2c1)c1ccccc1F	8	1	11	0	-6	x
O=C(c1nn(Cc2ccccc2)c(=O)c2ccccc12)N1CCc2ccccc2C1	-5	1	20	0	12	x
O=C(c1ccc(Cl)cc1)c1oc2ccccc2c1CS(=O)c1ccccc1 (configuration not stated)	-14	3	54*	0	17	59*
O=C(CSc1ccc2ccccc2n1)NCCCN1CCCC1=O	-18	-4	-2	0	x	x
NC(=O)CSc1nnc(COc2ccccc2)n1CCc1ccccc1	5	4	54*	0	-7	46
CCN(CC)S(=O)(=O)c1cc(NC(=O)c2ccc3c(c2)NC(=O)C(C)S3)ccc1C (configuration not stated)	-14	2	-18	0	x	x
COc1ccc(OC)c(/C=C2\S/C(=N/NC(=O)c3ccc4ccccc4c3)NC2=O)c1	-1	-1	79*	0	36	83*
CC1CC(C)CN(C(=O)C2CCN(S(=O)(=O)c3ccc4c(c3)CC(C)N4C(=O)C3CC3)CC2)C1 (configuration not stated)	8	-1	43*	0	14	46	ATG4B conf=60*
NC(=O)c1ccc(CSc2nc3ccccc3s2)cc1	4	1	51*	0	4	59*
Cc1cc(-c2nnc(CCC(=O)N(C)Cc3cccc4ccccc34)o2)no1	-1	6	11	0	18	x
CC(C)(C)c1cc(-c2csc(Nc3ccccc3)[n+]2Cc2ccc(C(=O)O)cc2)cc(C(C)(C)C)c1O	-2	9	46*	0	40	56*
CCc1ccc(C(=O)COC(=O)c2nn(C)c(=O)c3ccccc23)cc1	x	-2	3	0	-3	x
CCN1C(=O)[C@H]2[C@@H](c3ccc(-c4ccc(OC)cc4)cc3)N[C@@](C)(C(=O)OC)[C@H]2C1=O	-10	-4	-9	0	34	x
O=C(/C=C/NNC(=O)c1ccccc1)c1ccccc1	-15	-1	-16	0	9	x
CN(C(=S)NC(=O)CCCOc1ccc(Cl)cc1Cl)c1ccccc1	-9	-4	-4	0	-3	x
S=C(NCc1cccc(Cl)c1)NC1CCCCC1	2	0	59*	1	-27	64*
Cc1ccc(CSCCNC(=O)CCSc2ccccc2)cc1	20	3	-2	0	25	x
O=C(NC(=S)Nc1sc2c(c1C(=O)O)CCCC2)c1ccccc1	2	4	52*	0	x	62*
COc1ccccc1N1CCN(C2CCCN(Cc3cccc(O)c3)C2)CC1 (configuration not stated)	16	5	-3	0	11	x
NC(=O)c1ccc(NCC2COc3ccccc3O2)c([N+](=O)[O-])c1 (configuration not stated)	-19	-1	82*	0	20	79*
COc1ccc(CCN(C)C2CCCN(S(=O)(=O)c3ccccc3F)C2)cc1OC (configuration not stated)	i	-1	-4	0	1	x
